Our source for the Potency and outcome values is PubChem BioAssay (Tox21).

Records with an inconclusive call do not appear. The source made the active and inactive calls. Unless noted, calls come from the whole dose curve.

Assay [1] is described as follows: Nuclear factor erythroid 2-related factor 2/antioxidant responsive element (Nrf2/ARE) small molecule agonists: qHTS cell viability counter screen in human keratinocytes (AID 1919968; active = well fitted curve in the direction sought with a large enough effect in the repeat runs; an effect the other way counts as inactive or inconclusive; note: nearly all actives have a fitted effect of over 55% in size). In short, it runs like this:
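CellTiter-Fluor fluorescence, read 1 h after reagent, gave viability in the same wells as the ARE-luciferase assay. KeratinoSens cells (1,500/well) had 23 h compound exposure at 37 C/5% CO2 following 5 h plating.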
A general note: qHTS replaces the single test concentration by a dilution series.

Assay [2] addresses Gonadotropin-releasing hormone receptor (Homo sapiens) (UniProt P30968). The assay is described as follows: Human gonadotropin-releasing hormone receptor (GnRHR) small molecule agonists, calcium flux assay in GnRHR-HEK293 cells (AID 1920063). Note: nearly all actives have a fitted effect of over 35% in size. In short, it runs like this:
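Agonist mode: compounds at 15 concentrations, in triplicate, went onto calcium dye-loaded GnRHR-HEK293 cells. Intracellular calcium was then followed as 480/540 nm fluorescence at 1 s intervals over 3 min.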
Background: A change in cytosolic calcium serves as a functional read-out for many receptors and channels.

Assay [3] addresses KiSS-1 receptor (Homo sapiens) (UniProt Q969F8). Briefly: Human kisspeptin (KISS1R) small molecule agonists, calcium flux assay in KISS1R-HEK293 cells (AID 1920064; active = well fitted curve in the direction sought with a large enough effect in the repeat runs; an effect the other way counts as inactive or inconclusive). The procedure, abridged:
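Agonist mode: intracellular calcium rise tracked at 1 s intervals over 3 min (480/540 nm) immediately after compound addition to dye-loaded KISS1R-HEK293 stable cells. Each compound tested at 15 concentrations in triplicate.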

Assay [4] in a line: G protein-coupled receptor (GPCR) small molecule agonists, calcium flux assay: HEK293 wild type cell line counter screen (AID 1920065). In short, it runs like this: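 Calcium flux counter screen: compound added in agonist mode at 15 concentrations in triplicate to dye-loaded parental HEK293 cells. Fluorescence (480/540) read kinetically for 3 min; ATP served as positive control.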

Assay [5] in a line: p53 small molecule agonists, cell-based qHTS assay with human liver microsomes (AID 1963577).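 Note: p53 response element beta-lactamase reporter cells with liver microsomes plus NADPH.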 In short, it runs like this: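 With metabolic activation: human liver microsomes (0.5 mg/mL final) plus NADPH (0.5 mg/mL final) added alongside compounds to p53RE-bla cells; 16 h 37 C exposure; beta-lactamase read by LiveBLAzer fluorescence.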
A short description of assay [6]: p53 small molecule agonists, cell-based qHTS assay with rat liver microsomes (AID 1963578). In short, it runs like this: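 Metabolic activation by rat liver microsomes and NADPH, each 0.5 mg/mL final, added right after compounds to p53RE-bla reporter cells (4,000/well, plated 5 h earlier). 16 h at 37 C, then LiveBLAzer substrate for 2 h at room temperature in the dark; fluorescence read-out.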

Assay [7] can be described thus: p53 small molecule agonists, cell-based qHTS assay with human liver microsomes: qHTS cell viability counter screen (AID 1963579). Note: nearly all actives have a fitted effect of over 45% in size. In short, it runs like this: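 Metabolic activation used human liver microsomes and NADPH, both 0.5 mg/mL final, over 16 hours at 37 C on p53RE-bla cells (4,000/well). Cytotoxicity measured by CellTiter-Glo luminescence, 30 min at room temperature.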

The nature of assay [8]: p53 small molecule agonists, cell-based qHTS assay: qHTS cell viability counter screen (AID 1963581). Note: nearly all actives have a fitted effect of over 45% in size. The procedure, abridged: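 Counter screen read by CellTiter-Glo luminescence (ATP content, 30 min at room temperature), run in the same wells as the beta-lactamase reporter read. HCT-116 p53RE-bla cells saw compounds for 16 h at 37 C.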
The nature of assay [9]: p53 small molecule agonists, cell-based qHTS assay (AID 1963582; active = well fitted activation curve with a large enough effect in the signal ratio in the repeat runs, not every such curve was filed as active; the % refers to the signal ratio; note: potency is the fitted concentration of half-maximal effect). In short, it runs like this:
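Read-out is beta-lactamase FRET fluorescence after 2 h at room temperature with LiveBLAzer B/G substrate. p53 response element-bla cells were treated 16 h at 37 C with compounds in DMSO, added 5 h after seeding.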

Assay [10] concerns the target 5-hydroxytryptamine receptor 2A (Homo sapiens) (UniProt P28223). Briefly: 5-hydroxytryptamine receptor 2A (HTR2A) small molecule antagonists, cell-based qHTS assay (AID 1963586). Note: nearly all actives have a fitted effect of over 45% in size. Note: potency is the fitted concentration of half-maximal effect. The procedure, abridged:
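CHO cells stably expressing human HTR2A were plated for 18 h at 37 C, then loaded with calcium dye for 1 h. Compounds were preincubated 5 min at room temperature before DOI (4 nM solution) was added. Kinetic fluorescence was read for 3 min.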

For assay [11] the target is unchanged. The assay is described as follows: 5-hydroxytryptamine receptor 2A (HTR2A) small molecule agonists, cell-based qHTS assay (AID 1963587). Note: nearly all actives have a fitted effect of over 30% in size. Note: potency is the fitted concentration of half-maximal effect. In short, it runs like this:
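Kinetic calcium-flux fluorescence (2 min, 1 sec intervals) after compound addition in agonist mode. HTR2A-CHO cells were cultured 18 h, then dye-loaded 1 h at 37 C.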

The target in assay [12] is Muscarinic acetylcholine receptor M1 (Homo sapiens) (UniProt P11229). The assay is described as follows: Cholinergic receptor muscarinic 1 (CHRM1) small molecule antagonists, cell-based qHTS assay (AID 1963588). Note: nearly all actives have a fitted effect of over 40% in size. Note: potency is the fitted concentration of half-maximal effect. The procedure, abridged:
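Compounds were tested at 15 concentrations in three independent runs. Dye-loaded CHRM1-CHO cells were exposed 5 min at room temperature before stimulation by acetylcholine added at 50nM. Intracellular calcium was read kinetically on FDSS for 3 min.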

The target is the same in assay [13]. Briefly: Cholinergic receptor muscarinic 1 (CHRM1) small molecule agonists, cell-based qHTS assay (AID 1963589). Note: nearly all actives have a fitted effect of over 35% in size. In short, it runs like this: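 Agonist-mode calcium-flux screen: compounds at 15 concentrations, three independent runs, were pin-transferred onto dye-loaded human CHRM1-CHO cells. Fluorescence was then recorded kinetically every second over minutes.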

Assay [14] can be described thus: cAMP Responsive Elements (CRE) small molecule agonists, cell-based qHTS assay (AID 1963590). The procedure, abridged: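 Agonist mode: compound added to CRE-bla HEK 293T cells (2,000/well, 18 h after plating) for 3 h at 37 C/5% CO2. Reporter activity detected via FRET beta-lactamase substrate, 2 h room-temperature loading.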
The nature of assay [15]: cAMP Responsive Elements (CRE) small molecule antagonists, cell-based qHTS assay (AID 1963591; active = well fitted inhibition curve with a large enough effect in the signal ratio in the repeat runs, not every such curve was filed as active; the % refers to the signal ratio). The procedure, abridged: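 Antagonist mode: compounds are added alongside the adenylyl cyclase activator NKH477 (0.25 uM final) to CRE-bla HEK293T cells for 3 h. LiveBLAzer FRET substrate, 2 h at room temperature, reports bla expression.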
The target in assay [16] is Beta-2 adrenergic receptor (Homo sapiens) (UniProt P07550). The assay is described as follows: Adrenergic beta2 receptor (ADRB2) small molecule antagonists, cell-based qHTS assay (AID 1963592). Note: series mostly up to about 92 µM; nearly all actives have a fitted effect of over 50% in size. In short, it runs like this: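 Assay format: CHO-ADRB2 cells, 18-20hr seeding at 37C/5% CO2, then compound plus 1nM isoproterenol agonist mix for 0.5hr RT. Homogeneous time-resolved fluorescence cAMP detection after 1hr, expressed as 665/615 nm ratio.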

Assay [17] shares this target. The assay is described as follows: Adrenergic beta2 receptor (ADRB2) small molecule agonists, cell-based qHTS assay (AID 1963593).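 Note: CHO cells stably overexpressing human ADRB2.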 In short, it runs like this:
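CHO cells stably over-expressing ADRB2 were plated overnight at 37C, then dosed with compounds plus a stimulation mix containing 100uM IBMX and 25uM Ro-20-1724 for 0.5hr at room temperature. cAMP was measured by HTRF competition, 1hr.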

The target in assay [18] is D(2) dopamine receptor (Homo sapiens) (UniProt P14416). Briefly: Dopamine D2 receptor (DRD2) small molecule agonists, cell-based qHTS assay (AID 1963594). Note: nearly all actives have a fitted effect of over 35% in size. In short, it runs like this: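 cAMP accumulation in DRD2-HEK293 cells measured by HTRF after 1 h detection; compounds added 10 min before NKH477 (200nM […]) forskolin-analogue stimulation, 30 min at room temperature, with Ro20-1724 present at 0.1 mM final.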

Assay [19] has the same target. The assay is described as follows: Dopamine D2 receptor (DRD2) small molecule antagonists, cell-based qHTS assay (AID 1963595; active = well fitted inhibition curve with a large enough effect in the signal ratio in the repeat runs, with a control signal flat; the % refers to the signal ratio; note: potency is the fitted concentration of half-maximal effect). The procedure, abridged:
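Antagonist mode in DRD2-HEK293 cells: after compound addition with 0.1 mM Ro20-1724, cells received quinpirole (12 nM) and NKH477 (200 nM) for 30 min at room temperature; HTRF cAMP read after 1 h detection.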

Assay [20] is described as follows: p53 small molecule agonists, cell-based qHTS assay with rat liver microsomes: qHTS cell viability counter screen (AID 1963580). Note: nearly all actives have a fitted effect of over 45% in size. The procedure, abridged: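 Cytotoxicity counter screen: intracellular ATP read by CellTiter-Glo luminescence in the p53 reporter wells. HCT-116 p53RE-bla cells were treated for 16 h at 37 C alongside rat liver microsomes and NADPH, each 0.5 mg/mL final.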

Chain of Beta-2 adrenergic receptor (Homo sapiens) (P07550 whole entry, looked up): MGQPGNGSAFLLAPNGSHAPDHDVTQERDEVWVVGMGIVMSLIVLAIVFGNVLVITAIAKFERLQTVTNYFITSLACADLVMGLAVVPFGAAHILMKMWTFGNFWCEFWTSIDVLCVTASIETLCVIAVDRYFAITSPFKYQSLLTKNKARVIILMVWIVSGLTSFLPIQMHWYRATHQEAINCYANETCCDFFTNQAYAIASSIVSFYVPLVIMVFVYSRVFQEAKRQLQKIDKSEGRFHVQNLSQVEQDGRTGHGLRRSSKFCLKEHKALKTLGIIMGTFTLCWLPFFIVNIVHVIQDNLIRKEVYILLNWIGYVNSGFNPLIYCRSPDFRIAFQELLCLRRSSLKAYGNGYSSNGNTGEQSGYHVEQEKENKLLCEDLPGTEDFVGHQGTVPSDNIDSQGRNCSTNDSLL
Chain of KiSS-1 receptor (Homo sapiens) (Q969F8 whole entry, looked up): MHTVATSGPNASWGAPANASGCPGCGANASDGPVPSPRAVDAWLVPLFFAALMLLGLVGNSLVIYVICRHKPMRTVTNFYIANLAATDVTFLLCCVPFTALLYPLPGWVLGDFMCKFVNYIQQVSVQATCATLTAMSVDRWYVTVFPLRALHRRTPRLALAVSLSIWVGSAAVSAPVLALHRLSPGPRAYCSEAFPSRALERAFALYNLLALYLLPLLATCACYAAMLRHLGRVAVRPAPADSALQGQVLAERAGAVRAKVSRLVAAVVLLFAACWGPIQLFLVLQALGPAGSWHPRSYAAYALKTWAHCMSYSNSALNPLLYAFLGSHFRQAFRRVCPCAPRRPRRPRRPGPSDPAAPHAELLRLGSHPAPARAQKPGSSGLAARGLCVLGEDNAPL
Chain of 5-hydroxytryptamine receptor 2A (Homo sapiens) (P28223 whole entry, looked up): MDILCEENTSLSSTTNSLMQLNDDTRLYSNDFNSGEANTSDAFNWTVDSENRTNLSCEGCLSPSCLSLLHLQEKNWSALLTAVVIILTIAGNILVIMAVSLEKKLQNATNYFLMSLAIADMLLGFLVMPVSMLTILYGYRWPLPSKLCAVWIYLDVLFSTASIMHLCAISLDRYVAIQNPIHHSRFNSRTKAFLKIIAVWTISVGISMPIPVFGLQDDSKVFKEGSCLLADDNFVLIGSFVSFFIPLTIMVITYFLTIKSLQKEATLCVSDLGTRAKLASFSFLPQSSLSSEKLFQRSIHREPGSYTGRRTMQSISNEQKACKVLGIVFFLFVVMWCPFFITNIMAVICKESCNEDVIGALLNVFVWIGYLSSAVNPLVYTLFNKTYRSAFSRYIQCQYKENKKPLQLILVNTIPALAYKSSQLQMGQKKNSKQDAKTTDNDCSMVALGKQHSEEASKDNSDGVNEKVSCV
Chain of Gonadotropin-releasing hormone receptor (Homo sapiens) (P30968 whole entry, looked up): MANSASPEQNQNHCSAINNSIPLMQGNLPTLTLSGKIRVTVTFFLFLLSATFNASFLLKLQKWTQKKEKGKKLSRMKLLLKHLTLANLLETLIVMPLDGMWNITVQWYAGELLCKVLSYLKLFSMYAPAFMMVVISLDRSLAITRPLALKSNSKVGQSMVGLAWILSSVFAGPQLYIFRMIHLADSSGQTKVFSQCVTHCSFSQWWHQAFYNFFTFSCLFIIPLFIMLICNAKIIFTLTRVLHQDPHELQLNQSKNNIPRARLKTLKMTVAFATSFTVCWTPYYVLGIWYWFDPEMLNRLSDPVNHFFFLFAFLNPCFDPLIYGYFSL
Chain of Muscarinic acetylcholine receptor M1 (Homo sapiens) (P11229 whole entry, looked up): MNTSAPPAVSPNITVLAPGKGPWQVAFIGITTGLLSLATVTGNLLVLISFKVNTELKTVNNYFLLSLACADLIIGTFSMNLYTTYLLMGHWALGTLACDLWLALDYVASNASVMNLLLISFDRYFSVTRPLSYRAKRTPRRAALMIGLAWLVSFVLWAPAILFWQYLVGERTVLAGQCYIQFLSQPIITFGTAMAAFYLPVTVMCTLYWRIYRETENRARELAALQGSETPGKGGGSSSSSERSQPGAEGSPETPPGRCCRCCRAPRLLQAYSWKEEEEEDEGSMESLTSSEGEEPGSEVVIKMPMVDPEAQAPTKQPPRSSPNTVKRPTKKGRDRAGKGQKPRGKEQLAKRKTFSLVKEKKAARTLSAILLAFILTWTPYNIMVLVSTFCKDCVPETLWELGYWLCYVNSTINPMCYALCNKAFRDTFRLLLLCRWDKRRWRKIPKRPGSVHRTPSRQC
Chain of D(2) dopamine receptor (Homo sapiens) (P14416 whole entry, looked up): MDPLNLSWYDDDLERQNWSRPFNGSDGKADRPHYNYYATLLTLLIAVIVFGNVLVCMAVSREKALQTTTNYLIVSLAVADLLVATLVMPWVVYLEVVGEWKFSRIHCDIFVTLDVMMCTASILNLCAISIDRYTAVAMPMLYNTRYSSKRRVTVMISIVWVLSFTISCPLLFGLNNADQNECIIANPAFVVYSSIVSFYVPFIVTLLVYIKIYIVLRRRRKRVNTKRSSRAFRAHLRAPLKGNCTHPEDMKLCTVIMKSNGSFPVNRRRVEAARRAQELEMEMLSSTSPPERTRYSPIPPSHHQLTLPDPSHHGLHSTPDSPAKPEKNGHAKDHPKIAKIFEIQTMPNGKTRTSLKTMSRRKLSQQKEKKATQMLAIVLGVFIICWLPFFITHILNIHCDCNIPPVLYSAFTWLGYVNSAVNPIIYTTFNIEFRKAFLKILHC

`CC(=O)Oc1ccc(C(C)=O)cc1`: the Potency entry in [1], in assay [2], in assay [5], in assay [6], in [7] and in assay [8] was “inactive” each time. Further, the Potency result in assay [9], in assay [10], in [11], in assay [12], in assay [13] and in assay [14] was “inactive” throughout. In addition, the Potency entry in assay [15], in assay [16], in assay [17], in assay [18] and in assay [19] was “inactive” each time. For the same compound, the result in assay [3] and in assay [4] was inactive.

As for `N=c1ccn2c(n1)O[C@H]1[C@H](O)[C@@H](CO)O[C@H]12`, the Potency entry in [1], in [2], in [5], in [7], in [20] and in assay [8] was “inactive” each time. Also, the Potency result in assay [10], in assay [11], in assay [12], in [13], in [14] and in [15] was “inactive” throughout. The Potency entry in assay [16], in assay [18] and in assay [19] was “inactive” in each case. Also, the result in assay [3] and in assay [4] was inactive. In assay [9], the Potency was 1450 nM (active).

Regarding `FC1(F)C(F)(F)C(F)(F)C2(F)C(F)(C1(F)F)C(F)(F)C(F)(F)C1(F)C(F)(F)C(F)(F)C(F)(F)C(F)(F)C12F` (stereo not drawn), the Potency result in assay [1], in [2], in [5], in [6], in assay [7] and in [20] was “inactive” each time. The Potency entry in assay [9], in assay [10], in [12], in assay [13], in [14] and in assay [15] was “inactive” throughout. Besides, the Potency entry in assay [16], in [18] and in assay [19] was “inactive” each time. The outcome in assay [3] and in assay [4] was inactive.

With `CC(C(=O)O)c1ccc2c(c1)Cc1cccnc1O2` (stereo not drawn), the Potency entry in assay [1], in assay [2], in [5], in assay [6], in assay [7] and in assay [20] was “inactive” throughout. Also, the Potency entry in [10], in assay [11], in assay [12], in [13] and in [16] was “inactive” throughout. The outcome in [3] and in assay [4] was inactive.

Take `Brc1ccccn1`: the Potency result in assay [1], in assay [2], in [5], in assay [7], in assay [20] and in assay [8] was “inactive” throughout. Moreover, the Potency entry in assay [9], in [10], in assay [11], in assay [12], in assay [13] and in assay [14] was “inactive” throughout. For the same compound, the Potency entry in assay [15], in [16], in assay [18] and in assay [19] was “inactive” in each case. The result in [3] and in [4] was inactive.

Take `COc1ccccc1N1CCN(CCCCNC(=O)c2ccc(-c3ccc(C(C)=O)cc3)cc2)CC1`: the Potency entry in assay [1], in [2], in [5], in assay [6], in assay [7] and in assay [20] was “inactive” in each case. For the same compound, the Potency result in assay [9], in [13], in assay [14] and in assay [18] was “inactive” in each case. The result in [3] and in [4] was inactive. Besides, the Potency in [10] is 326 nM (active); in assay [11] it was 53.5 nM (active); in [12] it was 1030 nM (active); in assay [19], 750 nM (active).

Regarding `O=C1CCCCCCCCCCCCCC1`, the Potency result in [1], in assay [2], in assay [5], in assay [6], in [7] and in assay [20] was “inactive” throughout. Besides, the Potency entry in [11], in [12], in assay [13], in [14], in assay [15] and in assay [16] was “inactive” throughout. Besides, the Potency result in [17], in assay [18] and in assay [19] was “inactive” each time. The outcome in assay [3] and in assay [4] was inactive.
